Data reported in PubChem BioAssay (NCI).
The panel holds about 83,000 compounds, 20% with a hit somewhere; the sample as a whole holds those more often.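 Assay: single dose, 48 h. Readout: percent growth (0 = no net growth; negative = cell death). Active: <10.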 Values without a mark were called inactive. Activity calls are given as the source filed them.

Experiments:
Assay in all cases: NCI-60 one-dose screen, 48 h (100 = growth as untreated, 0 = no growth, -100 = all killed)
Settings in all cases: 10 µM unless noted
NCI-H23 lung = system: NCI-H23 lung
NCI-H226 lung = system: NCI-H226 lung
NCI-H322M lung = system: NCI-H322M lung
HOP-62 NSCLC = system: HOP-62 NSCLC
NCI-H460 lung = system: NCI-H460 lung
HOP-92 NSCLC = system: HOP-92 NSCLC
NCI-H522 lung = system: NCI-H522 lung
A549/ATCC NSCLC = system: A549/ATCC NSCLC
786-0 renal = system: 786-0 renal
COLO 205 colon = system: COLO 205 colon
DU-145 prostate = system: DU-145 prostate
K-562 leukemia = system: K-562 leukemia
MALME-3M melanoma = system: MALME-3M melanoma
MDA-MB-231 breast = system: MDA-MB-231 breast
RXF 393 renal = system: RXF 393 renal
SF-268 CNS = system: SF-268 CNS
SF-295 CNS = system: SF-295 CNS
SF-539 CNS = system: SF-539 CNS
UACC-257 melanoma = system: UACC-257 melanoma
M14 melanoma = system: M14 melanoma

Structure (SMILES) | growth (NCI-H23 lung) | growth (NCI-H226 lung) | growth (NCI-H322M lung) | growth (HOP-62 NSCLC) | growth (NCI-H460 lung) | growth (HOP-92 NSCLC) | growth (NCI-H522 lung) | growth (A549/ATCC NSCLC) | growth (786-0 renal) | growth (COLO 205 colon) | growth (DU-145 prostate) | growth (K-562 leukemia) | growth (MALME-3M melanoma) | growth (MDA-MB-231 breast) | growth (RXF 393 renal) | growth (SF-268 CNS) | growth (SF-295 CNS) | growth (SF-539 CNS) | growth (UACC-257 melanoma) | growth (M14 melanoma)
CC(=O)O[C@H]1CC[C@]2(C)[C@H]3CC=C4[C@@H]5[C@H](C)[C@@H](C)CC[C@]5(C(=O)NCCNCCNCCN)CC[C@@]4(C)[C@]3(C)CC[C@H]2C1(C)C | 94.6% | 90.5% | 87.6% | 86.2% | 76.8% | 55% | 87.2% | 73.8% | 84.5% | 72.5% | 89.8% | 12% | 59.3% | 78% | 82.7% | 84.1% | 101% | 84.4% | 98% | 88.1%
Cc1cccc(C)c1NC(=O)CSC(=S)N1CCN(CCOCCO)CC1 | 100% | 117% | 85.8% | 105% | 114% | 110% | 90% | 101% | 96.4% | 113% | 101% | 96% | 87.3% | 116% | 125% | 93.9% | 95.9% | 94.3% | 112% | 100%
CC1(C)C(=O)CC[C@]2(C)[C@H]3C(=O)C=C4[C@@H]5C[C@@](C)(C(=O)NCCNCCN)CC[C@]5(C)CC[C@@]4(C)[C@]3(C)CC[C@@H]12 | 98.4% | 96.8% | 108% | 94.1% | 99.2% | 66.2% | 111% | 97.6% | 99.9% | 108% | 102% | 86.6% | 92.2% | 102% | 103% | 83.9% | 101% | 98.7% | 101% | 90.6%
COC(=O)[C@]12CC[C@@H](C(=O)/C=C/c3cccnc3)[C@@H]1[C@H]1CC[C@@H]3[C@@]4(C)C/C(=C/c5cccnc5)C(=O)C(C)(C)[C@@H]4CC[C@@]3(C)[C@]1(C)CC2 | -48.3% (active) | -44.4% (active) | -80.7% (active) | -85.6% (active) | -78.4% (active) | -79.9% (active) | -59.7% (active) | -9.34% (active) | -92.3% (active) | -45.1% (active) | -67.8% (active) | -21.6% (active) | -95.2% (active) | -81.3% (active) | -93.6% (active) | -80.8% (active) | -98.5% (active) | -96.5% (active) | -58.9% (active) | -80.3% (active)
COc1cc2nc(Cl)nc(Nc3cccc(C(=O)/C=C/c4ccc(F)cc4)c3)c2cc1OC | 76% | 73.2% | 86.5% | 85.9% | 95.4% | 75.3% | 73.4% | 70.2% | 57.7% | 89.5% | 85.7% | 7.78% (active) | 81.2% | 62.4% | 69.4% | 89.6% | 74.1% | 25.8% | 102% | 62%
N#C/C(=C\c1ccc(-c2ccc(Br)cc2)o1)c1nc(-c2ccco2)cs1 | 89.4% | 88.2% | 85% | 95.7% | 91.4% | 86.3% | 93.2% | 98.3% | 98.8% | 102% | 101% | 97.9% | 97.7% | 76% | 101% | 101% | 91.2% | 90.8% | 102% | 89.2%
C/C(=C(/c1ccccc1)c1ccc(N2C(=O)c3cccc4c(NCc5ccccc5)ccc(c34)C2=O)cc1)c1ccccc1 | 89.8% | 89.1% | 97.6% | 100% | 99.8% | 89% | 93.1% | 92.6% | 103% | 112% | 101% | 85.8% | 96.3% | 96.1% | 112% | 102% | 96.2% | 98.6% | 106% | 89.1%
COc1cc2nc(Cl)nc(Nc3cccc(C(=O)/C=C/c4ccccc4)c3)c2cc1OC | 68.6% | 66.1% | 90.3% | 70.1% | 89% | 82.2% | 56.9% | 74.5% | 52.7% | 62.9% | 87.7% | 9.16% (active) | 78% | 67.6% | 68.4% | 85.9% | 69.5% | 2.74% (active) | 96.5% | 51.2%
Cc1ccc(-c2nn(Cc3cn(-c4cc(C)nc5ccccc45)nn3)c3ncnc(N)c23)cc1 | 68.7% | 35% | 40.6% | 60.4% | 68.4% | -0.284% (active) | 55.5% | 44.1% | 48.6% | 54.7% | 47.8% | 53.2% | 52.5% | 33.1% | 27.3% | 35.8% | 66.5% | 74.7% | 42.5% | 52.7%
O=C1c2cc3c(cc2-c2c1c1ccc(F)cc1c(=O)n2CCCN1CCOCC1)OCO3 | 40.6% | 20.4% | 79.8% | 18.9% | 14.1% | 68.4% | 25.5% | 33.8% | 24.1% | 55.1% | 28.4% | 41.6% | 101% | 105% | 70.6% | 43.3% | 21.7% | 11.2% | 62.7% | 23.2%
NCCn1cc(-c2nc(-c3c[nH]c4ncccc34)cs2)c2cc(F)ccc21 | 76.7% | 74.5% | 76.9% | 73.6% | 51.3% | 49.1% | 90.7% | 61.7% | 87.5% | 49.2% | 93.9% | 22.6% | 78.6% | 63.9% | 86.7% | 82.1% | 96.7% | 82.7% | 93.8% | 86.2%
CC(C)(C)n1cc(-c2ccnc(NCCCNS(=O)(=O)c3ccc(Cl)cc3)c2)c(-c2cccc(F)c2)n1 | 70.9% | 80.9% | 98.5% | 93% | 59.4% | 73.6% | 84.2% | 61.9% | 71.4% | 43.4% | 87% | 24.8% | 73.8% | 81.6% | 72% | 86.6% | 68.2% | 75% | 93.1% | 77.7%
Cc1ccncc1C(=O)O | 92.7% | 101% | 101% | 113% | 99.6% | 88.4% | 128% | 90.1% | 103% | 128% | 101% | 116% | 96.2% | 101% | 118% | 94.8% | 99.8% | 94.4% | 102% | 100%
O=C1OC(c2ccc(Cl)c(Cl)c2)=C/C1=C/c1cccc([N+](=O)[O-])c1 | 88.1% | 86.3% | 102% | 94.2% | 102% | 94.3% | 90.9% | 97.4% | 105% | 108% | 109% | 99% | 101% | 108% | 96.4% | 97.9% | 101% | 103% | 103% | 106%
N=C(N)c1ccc(-c2ccc(-c3cc(F)cc(F)c3)o2)nc1 | 87.8% | 86.6% | 96.4% | 78.4% | 99.4% | 59% | 99.1% | 94.8% | 95.6% | 63.4% | 104% | 15.9% | 97.3% | 78.3% | 75.2% | 90.8% | 95.9% | 88.4% | 115% | 94.7%
